This is an account of results in ChEMBL document CHEMBL3433997, “St. Jude Leishmania screening dataset” (2016).

The target of the first assay is Hexose transporter 1 (Plasmodium falciparum) (UniProt O97467). Briefly: ST_JUDE_LEISH: Cytotoxicity at 2uM final concentration against transgenic Leishmania Mexicana promastigotes LmPfHT that are glucose transport deficient and complemented with the Plasmodium falciparum hexose transporter. Activity is measured by DNA content using SYBR green in vitro. The format is functional.
As to `O=C(/C=C/c1ccc(Cl)c(Cl)c1)NCCCCCN1CCCN(C(=O)Nc2ccc(Cl)cc2)CC1`, the inhibition was -0.48%.

Regarding `Cc1[nH]c(C)c(-c2ccc(-c3ccc(OC(F)(F)F)cc3)nc2)c(=O)c1Br`, the inhibition was 8.43%.

As for `CSc1ccc2ccccc2c1CNCCCCCCNCc1c(SC)ccc2ccccc12`, the inhibition was determined as 0.13%.

In the case of `Cc1cc(Nc2cccc(C(F)(F)F)c2)nc(N)n1`, the inhibition is 0.91%.

For `O=C(NCC1CCN(Cc2ccc3c(c2)OCCO3)C1)c1cc(-c2cccc(C(F)(F)F)c2)cs1` (stereo not given), the inhibition was -0.91%.

Take `c1cc(CNCCc2ccncc2)cc(-c2ccc(-c3nc4ccccc4[nH]3)s2)c1`: the inhibition was -0.86%.

For the molecule `CC(Cc1ccc(NC(=O)c2ccc(CNCc3ccccc3)cc2)cc1)N(CCc1cccc(Cl)c1)C(=O)OC(C)(C)C` (stereo not given), the inhibition was determined as 4.74%.

Regarding `CN1C(=C2SC(=Nc3ccc4ncccc4c3)N(Cc3ccccc3)C2=O)Sc2ccc(Cl)cc21`, the inhibition stood at 2.08%.

For `CCn1c(-c2nonc2N)nc2c(-c3cccc(NC(=O)Nc4ccc(Cl)cc4)c3)ncc(OCCCN)c21`, the inhibition stood at 0.62%.

With `O=C(NC1CCN(c2ccnc3cc(Cl)ccc23)C1)c1ccc(F)cc1` (stereo not given), the inhibition amounted to 2.61%.

Take `CCCc1cc(OC)c(C[C@H]2c3cc(O)c(Cl)cc3CCN2C)cc1OC`: the inhibition is 1.13%.

As to `Cc1ccc(CN2CCCN(Cc3cccc(NC(=O)c4cc5ccccc5s4)c3)CC2)cc1C`, the inhibition was determined as 0.71%.

Consider `Cc1ccc(Nc2ccnc3ccc(C(F)(F)F)cc23)cc1O`, for which the inhibition was 3.33%.

`CCCNCc1ccc(-c2ccc(CN(CCOC)C(=O)c3cscn3)cc2)nc1`: the inhibition turned out to be 1.83%.

`CCOC(=O)CCCCOc1c(OC)cc(Cc2cnc(N)nc2N)cc1OC`: the inhibition stood at 6.88%.

With `OCCNc1nc(Nc2ccc(F)cc2)nc2ccccc12`, the inhibition came out at 3.35%.

Take `CC1CCCCN1CCCNc1nc(NCc2ccccc2)c2ccccc2n1` (stereo not given): the inhibition is 31.8%.

`Clc1ccc2nc(-c3cccnc3)[nH]c2c1`: the inhibition is 8.47%.

With `Cn1nc(C(F)(F)F)c(-c2ccc(F)cc2)c1NC(=O)Nc1ccc(F)cc1F`, the inhibition is 2.65%.

Turning to `CS(=O)(=O)CCOCc1ccc(-c2ccc3ncnc(Nc4ccc(OCc5cccc(F)c5)c(Cl)c4)c3c2)o1`, the inhibition was 4.18%.

Turning to `CCOc1ccc(C(=O)Nc2cc(Br)c3c(c2)CNCC3)cc1C#N`, the inhibition was found to be 5.03%.

For `CCN(CC)CCn1c(=N)n(CC(=O)c2ccc(-c3ccccc3)cc2)c2ccccc21`, the inhibition is 1.91%.

In the case of `CN1CCN(c2cc(NC(=O)c3ccc(-c4ccc(Cl)cc4)cc3)ccc2Cl)CC1`, the inhibition is -0.81%.

Regarding `COc1ccc2nccc(N/N=C/c3cccc([N+](=O)[O-])c3)c2c1`, the inhibition came out at 2.68%.

With `CC(C)(C)C1CC(=O)CC2C(=O)N(c3ccc(Br)cc3)C(=O)C21` (stereo not given), the inhibition amounted to 0.44%.

For `COc1cc2nc(N3CCC(CNC(=O)c4ccc(NC(=O)c5ccc(Cl)cc5)cc4)CC3)nc(N)c2cc1OC`, the inhibition worked out at 0.98%.

Consider `O=C(Nc1cccc(-c2cccc(-c3nc4ccccc4[nH]3)c2)c1)Nc1ccc2c(c1)OCO2`, for which the inhibition was found to be 4.48%.

Turning to `CCN(CC)CCOc1ccc(Nc2ncc3cc(-c4c(Cl)cccc4Cl)c(=O)n(C)c3n2)cc1`, the inhibition was 83.3%.

Consider `COc1ccc(CN(C)CC(O)COc2ccc(NC(=O)c3cccc4c(=O)c5cccc(OC)c5[nH]c34)cc2)cc1OC` (stereo not given), for which the inhibition is 3.04%.

In the case of `O=C(Nc1ccccc1)c1nn(CCCN2CCC(N3CCCC3)CC2)cc1-c1ccc(Cl)c(Cl)c1`, the inhibition is 0.39%.

Regarding `Cc1[nH]c(C)c(-c2ccc(OCc3ccc(F)cc3)cc2)c(=O)c1Br`, the inhibition is -1.87%.

Regarding `CCOc1ccc(C(=O)Nc2cc3c(c(C(F)(F)F)c2)CCNC3)cc1Cl`, the inhibition was 4.16%.

For `CCCC(C(=O)OCCN(CC)CC)(c1ccc(Cl)cc1)c1ccc(Cl)cc1`, the inhibition came out at 5.49%.

With `Cn1cc(CCNc2ccnc(N3CCC(c4ncc[nH]4)CC3)n2)c2ccccc21`, the inhibition was -1.57%.

As for `Clc1cnc2ccc3c(c2c1CCN1CCC(NCc2cc4c(cn2)OCCO4)CC1)OCCO3`, the inhibition stood at 42.2%.

Consider `CCCCCCCCn1c2c(c(=N)c3c1CCC3)CCC2`, for which the inhibition was found to be 91.5%.

On to `O=C(Nc1ccc2c(c1)OCO2)c1cc(-c2cccnc2)cnc1NCc1ccc2c(c1)OCO2`, for which the inhibition was found to be 0.19%.

As for `CC(C)CNCc1cccc(-c2cccc(CN(CCN(C)C)C(=O)Nc3ccccc3)c2)c1`, the inhibition came out at 4.17%.

Turning to `NC(=O)c1cnc2cc(-c3ccoc3)ccc2c1Nc1ccc(NC(=O)Nc2ccccc2Cl)cc1`, the inhibition worked out at 0.16%.

Turning to `Cc1cccc2nc(-c3cccc(-c4ccc(CNCCCN5CCCC5=O)cc4)c3)[nH]c12`, the inhibition came to 6.82%.

A further assay addresses Glucose transporter (Leishmania mexicana) (UniProt O61059). Briefly: ST_JUDE_LEISH: Cytotoxicity at 2uM final concentration against transgenic Leishmania Mexicana promastigotes LmGT2 that are glucose transport deficient and complemented with the L. Mexicana glucose transporter 2. Activity is measured by DNA content using SYBR green in vitro. Type of assay: functional.
Take `O=C(/C=C/c1ccc(Cl)c(Cl)c1)NCCCCCN1CCCN(C(=O)Nc2ccc(Cl)cc2)CC1`: the inhibition was determined as 0.01%.

Consider `Cc1[nH]c(C)c(-c2ccc(-c3ccc(OC(F)(F)F)cc3)nc2)c(=O)c1Br`, for which the inhibition turned out to be 8.85%.

As for `CSc1ccc2ccccc2c1CNCCCCCCNCc1c(SC)ccc2ccccc12`, the inhibition was found to be 1.41%.

As for `Cc1cc(Nc2cccc(C(F)(F)F)c2)nc(N)n1`, the inhibition came to 1.19%.

On to `O=C(NCC1CCN(Cc2ccc3c(c2)OCCO3)C1)c1cc(-c2cccc(C(F)(F)F)c2)cs1` (stereo not given), for which the inhibition was determined as 2.27%.

For the molecule `c1cc(CNCCc2ccncc2)cc(-c2ccc(-c3nc4ccccc4[nH]3)s2)c1`, the inhibition is -0.99%.

Regarding `CC(Cc1ccc(NC(=O)c2ccc(CNCc3ccccc3)cc2)cc1)N(CCc1cccc(Cl)c1)C(=O)OC(C)(C)C` (stereo not given), the inhibition is 3.04%.

As to `CN1C(=C2SC(=Nc3ccc4ncccc4c3)N(Cc3ccccc3)C2=O)Sc2ccc(Cl)cc21`, the inhibition worked out at 1.06%.

For `CCn1c(-c2nonc2N)nc2c(-c3cccc(NC(=O)Nc4ccc(Cl)cc4)c3)ncc(OCCCN)c21`, the inhibition came to 1.46%.

With `O=C(NC1CCN(c2ccnc3cc(Cl)ccc23)C1)c1ccc(F)cc1` (stereo not given), the inhibition was found to be 4.18%.

Turning to `CCCc1cc(OC)c(C[C@H]2c3cc(O)c(Cl)cc3CCN2C)cc1OC`, the inhibition was 1.4%.

For the molecule `Cc1ccc(CN2CCCN(Cc3cccc(NC(=O)c4cc5ccccc5s4)c3)CC2)cc1C`, the inhibition was -0.17%.

With `Cc1ccc(Nc2ccnc3ccc(C(F)(F)F)cc23)cc1O`, the inhibition stood at 2.31%.

In the case of `CCCNCc1ccc(-c2ccc(CN(CCOC)C(=O)c3cscn3)cc2)nc1`, the inhibition stood at 2.19%.

For `CCOC(=O)CCCCOc1c(OC)cc(Cc2cnc(N)nc2N)cc1OC`, the inhibition amounted to 6.09%.

Regarding `OCCNc1nc(Nc2ccc(F)cc2)nc2ccccc12`, the inhibition turned out to be 2.07%.

As for `CC1CCCCN1CCCNc1nc(NCc2ccccc2)c2ccccc2n1` (stereo not given), the inhibition amounted to 10.2%.

In the case of `Clc1ccc2nc(-c3cccnc3)[nH]c2c1`, the inhibition was found to be 6.56%.

Turning to `Cn1nc(C(F)(F)F)c(-c2ccc(F)cc2)c1NC(=O)Nc1ccc(F)cc1F`, the inhibition came out at 2.29%.

As for `CS(=O)(=O)CCOCc1ccc(-c2ccc3ncnc(Nc4ccc(OCc5cccc(F)c5)c(Cl)c4)c3c2)o1`, the inhibition was found to be 7%.

As for `CCOc1ccc(C(=O)Nc2cc(Br)c3c(c2)CNCC3)cc1C#N`, the inhibition is 5.78%.

For the molecule `CCN(CC)CCn1c(=N)n(CC(=O)c2ccc(-c3ccccc3)cc2)c2ccccc21`, the inhibition came to 2.35%.

In the case of `CN1CCN(c2cc(NC(=O)c3ccc(-c4ccc(Cl)cc4)cc3)ccc2Cl)CC1`, the inhibition was -1.86%.

With `COc1ccc2nccc(N/N=C/c3cccc([N+](=O)[O-])c3)c2c1`, the inhibition is 4.33%.

On to `CC(C)(C)C1CC(=O)CC2C(=O)N(c3ccc(Br)cc3)C(=O)C21` (stereo not given), for which the inhibition was -1.64%.

As for `COc1cc2nc(N3CCC(CNC(=O)c4ccc(NC(=O)c5ccc(Cl)cc5)cc4)CC3)nc(N)c2cc1OC`, the inhibition was found to be 0.86%.

As to `O=C(Nc1cccc(-c2cccc(-c3nc4ccccc4[nH]3)c2)c1)Nc1ccc2c(c1)OCO2`, the inhibition came to 1.05%.

In the case of `CCN(CC)CCOc1ccc(Nc2ncc3cc(-c4c(Cl)cccc4Cl)c(=O)n(C)c3n2)cc1`, the inhibition came to 17.9%.

Consider `COc1ccc(CN(C)CC(O)COc2ccc(NC(=O)c3cccc4c(=O)c5cccc(OC)c5[nH]c34)cc2)cc1OC` (stereo not given), for which the inhibition came to 3.9%.

Take `O=C(Nc1ccccc1)c1nn(CCCN2CCC(N3CCCC3)CC2)cc1-c1ccc(Cl)c(Cl)c1`: the inhibition came to 0.89%.

`Cc1[nH]c(C)c(-c2ccc(OCc3ccc(F)cc3)cc2)c(=O)c1Br`: the inhibition is -1.56%.

For the molecule `CCOc1ccc(C(=O)Nc2cc3c(c(C(F)(F)F)c2)CCNC3)cc1Cl`, the inhibition worked out at 5.38%.

For `CCCC(C(=O)OCCN(CC)CC)(c1ccc(Cl)cc1)c1ccc(Cl)cc1`, the inhibition came out at 7.04%.

As for `Cn1cc(CCNc2ccnc(N3CCC(c4ncc[nH]4)CC3)n2)c2ccccc21`, the inhibition was -2.28%.

With `Clc1cnc2ccc3c(c2c1CCN1CCC(NCc2cc4c(cn2)OCCO4)CC1)OCCO3`, the inhibition was found to be 14.9%.

Consider `CCCCCCCCn1c2c(c(=N)c3c1CCC3)CCC2`, for which the inhibition was found to be 89.9%.

In the case of `O=C(Nc1ccc2c(c1)OCO2)c1cc(-c2cccnc2)cnc1NCc1ccc2c(c1)OCO2`, the inhibition was 2.1%.

For `CC(C)CNCc1cccc(-c2cccc(CN(CCN(C)C)C(=O)Nc3ccccc3)c2)c1`, the inhibition was determined as 0.55%.

As for `NC(=O)c1cnc2cc(-c3ccoc3)ccc2c1Nc1ccc(NC(=O)Nc2ccccc2Cl)cc1`, the inhibition is -3.01%.

Regarding `Cc1cccc2nc(-c3cccc(-c4ccc(CNCCCN5CCCC5=O)cc4)c3)[nH]c12`, the inhibition was found to be 6.5%.

A word on the inhibition: it is the relative decrease from the control value, in per cent.
